The results in this text go back to PubChem BioAssay AID720509 (The Scripps Research Institute Molecular Screening Center, 2013).

Each structure is given as a SMILES string. Among all 370,000 compounds or so, about 760 (0.21%) were called active. The list comes from a sample in which actives are over-represented; it also holds similar structures and randomly drawn compounds. Unmarked numbers belong to inactive results.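 Rule for the calls: active = inhibition above a per-campaign cutoff: mean of compounds within control limits plus 3 SD (cut at about 15% in these data); inactive = the rest.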

In the experiment the target is Fibrinogen beta chain (Homo sapiens) (UniProt P02675). The experiment is described as follows: small molecules displacing Tn6 from DD(E) complex – biochemical, fluorescence polarization, human fibrin, Tn6 probe, primary screen (AID 720509).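 Note: 0% = median of all compound wells on the plate and 100% = blocking peptide control.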 The conditions noted are these: Fibrin DD(E) TRITC-Tn6 fluorescence polarization displacement; at 8.3 µM; active compounds read high.
Sequence of Fibrinogen beta chain (Homo sapiens) (P02675 whole entry, looked up): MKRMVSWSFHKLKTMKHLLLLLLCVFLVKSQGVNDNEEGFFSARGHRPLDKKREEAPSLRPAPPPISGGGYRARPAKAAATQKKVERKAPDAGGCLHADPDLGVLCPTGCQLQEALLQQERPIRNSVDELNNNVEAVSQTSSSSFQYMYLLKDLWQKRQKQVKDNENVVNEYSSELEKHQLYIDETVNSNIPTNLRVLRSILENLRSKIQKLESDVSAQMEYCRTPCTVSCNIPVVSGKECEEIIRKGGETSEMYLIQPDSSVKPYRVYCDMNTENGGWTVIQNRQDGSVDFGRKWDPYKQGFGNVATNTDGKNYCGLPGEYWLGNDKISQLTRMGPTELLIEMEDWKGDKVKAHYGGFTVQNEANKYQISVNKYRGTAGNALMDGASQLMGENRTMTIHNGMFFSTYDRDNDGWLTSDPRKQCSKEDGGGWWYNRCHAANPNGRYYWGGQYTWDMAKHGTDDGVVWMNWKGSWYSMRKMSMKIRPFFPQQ
For the molecule `Oc1ccc(N=Cc2sc3ccccc3c2Cl)cc1`, the inhibition is 36.1% (active).

On to `O=C(NCCCn1ccnc1)C1CCCN(S(=O)(=O)c2cc(Cl)ccc2Cl)C1` (configuration not stated), for which the inhibition was 1.05%.

On to `O=C(NCc1ccccc1)c1cccc(NC(=O)C2CCCCC2)c1`, for which the inhibition is 3.16%.

`Cc1noc(C)c1-c1nc(CSc2ccc(Cl)cc2)no1`: the inhibition is -2.98%.

For the molecule `O=C(NCc1ccccc1)c1ccc(CNc2c(N3CCCC3)c(=O)c2=O)cc1`, the inhibition is -2.33%.

For the molecule `COc1ccc(NC(=O)C2=NNC(=O)CC2)cc1S(=O)(=O)N1CCCCC1`, the inhibition is 3.03%.

Consider `CC(=O)Nc1ccc(OCCC[n+]2cccc(C(=O)[O-])c2)cc1`, for which the inhibition is -1.3%.

For the molecule `O=C(CCN1C(=O)[C@H]2CC=CC[C@H]2C1=O)NCc1nc(-c2ccccc2)no1`, the inhibition was 1.52%.

On to `Cc1ccccc1OCC(=O)NCC(=O)OCC(=O)c1ccc2ccccc2c1`, for which the inhibition is -2.48%.

`O=C(CSCc1ccc([N+](=O)[O-])cc1)NCCSCc1ccccc1`: the inhibition is 2.74%.

On to `COCCn1c(SCC(=O)Nc2ccc3c(c2)CCC3)nc2ccccc2c1=O`, for which the inhibition is -3.38%.

As to `CC(C)CSc1nnc(-c2cccnc2)n1Cc1ccccc1`, the inhibition is -2.2%.

With `CCc1ccccc1NC(=S)Nc1cc(OC)c(NC(=O)C(C)C)cc1OC`, the inhibition was 52.5% (active).

As to `COc1ccc(Nc2nc(-c3cccnc3)nc3ccccc23)cn1`, the inhibition is 15.3% (active).

For `COc1ccc(C(CNC(=O)c2ccc(OCc3cscn3)cc2)N2CCCC2)cc1` (configuration not stated), the inhibition is 2.19%.

Regarding `CCOC(=O)N1CCN(Cc2nc(N)nc(Nc3ccc(C)cc3)n2)CC1`, the inhibition is 17% (active).

Regarding `COc1cc(OC)cc(-c2c(-c3cccs3)c3cc(-c4ccc(OC)cc4F)ccc3n2C)c1`, the inhibition is 8.62%.

On to `Cn1c(SCC(=O)NC2CCCCC2)nnc1-c1ccc(N)cc1`, for which the inhibition was 1.64%.

Turning to `O=C(Nc1cccc(-c2nc3ccccc3[nH]2)c1)c1ccc(C(=O)Nc2cccc(-c3nc4ccccc4[nH]3)c2)cc1`, the inhibition was 19.9% (active).

Take `Cc1ccc(C(=O)NC2CCN(C(=O)Nc3ccccc3Cl)CC2)cc1`: the inhibition is 0.49%.

Take `O=C(CN1C(=O)NC2(CCCCCC2)C1=O)NCc1cccs1`: the inhibition is -0.57%.

Consider `COc1cccc(NC(=O)C2(C)CCN2Cc2ccccc2Cl)c1` (configuration not stated), for which the inhibition is 0.5%.

Turning to `CCCCNC(=O)C[C@@H]1C[C@@]2(C(=O)OCC)CCC=C2N(Cc2ccco2)C1=O`, the inhibition is 3.81%.

As for `C[C@@H]1CN([C@H](C)CO)C(=O)CCCn2cc(nn2)CO[C@H]1CN(C)S(=O)(=O)c1ccc(Oc2ccccc2)nc1`, the inhibition was -1.11%.

`CCn1ccnc1CN(C)C(=O)c1ccc2nc(Cc3ccc(OC)cc3)oc2c1`: the inhibition was -4.19%.

On to `Cc1cc(=O)[nH]c(SCC(=O)Nc2ccc(F)cc2F)n1`, for which the inhibition is -5.08%.

On to `CC(=O)OC(C)C[N+](C)(C)C` (configuration not stated), for which the inhibition is 3.71%.
